Laboratory results taken from PubChem BioAssay AID1159580 (chemical genetic matrix, 2015).
The campaign covered roughly 5,500 compounds. About 2,000 (36%) were called active. About 18% were inconclusive and are not listed. The list shows a part of the results. Values without a mark were called inactive. No stated cut-off is given here; in the data, active means normalized growth mostly below about 0.91 (no sharp cut-off); inconclusive means no clear call, values can overlap the other calls; inactive means mostly above about 0.92.

Experiment: chemical genetic growth profiling, strain panel (AID 1159580);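 further: tested at 20 µM; growth read once vehicle control cultures reached saturation at 30 °C; 1 = growth at the plate median or of vehicle wells; lower values mean less growth of the strain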
Conditions: growth OD

Question: Which normalized growth (S. cerevisiae deletion strains, locus YJR075W, strain HOC1, hits give low values) does the source give for O=C(O)C(O)C(O)C(=O)O (configuration not stated) here?
Answer: 0.993

Question: What about the normalized growth (S. cerevisiae deletion strains, locus YKL009W, strain mrt4, hits give low values) of the same compound?
Answer: 0.985

Question: And the normalized growth (S. cerevisiae deletion strains, locus YKL068W, hits give low values)?
Answer: 0.98

Question: What about the normalized growth (S. cerevisiae deletion strains, locus YKL085W, strain MDH1 (second series), hits give low values) of the same compound?
Answer: 0.986

Question: What about the normalized growth (S. cerevisiae deletion strains, locus YKL085W, strain MDH1, hits give low values) of the same compound?
Answer: 0.986

Question: And the normalized growth (S. cerevisiae deletion strains, locus YKL160W, strain elf1, hits give low values)?
Answer: 1.01

Question: What about the normalized growth (S. cerevisiae deletion strains, locus YKL190W, strain CNB1, hits give low values) of the same compound?
Answer: 0.978

Question: And the normalized growth (S. cerevisiae deletion strains, locus YKR001C, strain vps1, hits give low values)?
Answer: 0.983

Question: And the normalized growth (S. cerevisiae deletion strains, locus YKR026C, strain gcn3, hits give low values)?
Answer: 1.01

Question: And the normalized growth (S. cerevisiae deletion strains, locus YKR091W, strain srl3, hits give low values)?
Answer: 1

Question: What about the normalized growth (S. cerevisiae deletion strains, locus YLL001W, strain dnm1, hits give low values) of the same compound?
Answer: 0.992

Question: What about the normalized growth (S. cerevisiae deletion strains, locus YLL026W, hits give low values) of the same compound?
Answer: 0.972

Question: And the normalized growth (S. cerevisiae deletion strains, locus YLL041C, strain sdh2, hits give low values)?
Answer: 0.994

Question: And the normalized growth (S. cerevisiae deletion strains, locus YLR027C, strain aat2, hits give low values)?
Answer: 0.999

Question: And the normalized growth (S. cerevisiae deletion strains, locus YLR039C, strain RIC1, hits give low values)?
Answer: 0.961

Question: And the normalized growth (S. cerevisiae deletion strains, locus YLR058C, strain SHM2, hits give low values)?
Answer: 0.976

Question: What about the normalized growth (S. cerevisiae deletion strains, locus YLR102C, strain apc9, hits give low values) of the same compound?
Answer: 0.988

Question: And the normalized growth (S. cerevisiae deletion strains, locus YLR113W, strain HOG1, hits give low values)?
Answer: 0.938

Question: What about the normalized growth (S. cerevisiae deletion strains, locus YLR221C, strain rsa3, hits give low values) of the same compound?
Answer: 0.986

Question: What about the normalized growth (S. cerevisiae deletion strains, locus YLR258W, strain gsy2, hits give low values) of the same compound?
Answer: 0.998

Question: And the normalized growth (S. cerevisiae deletion strains, locus YLR262C, strain YPT6 (second series), hits give low values)?
Answer: 1.01

Question: What about the normalized growth (S. cerevisiae deletion strains, locus YLR262C, strain YPT6, hits give low values) of the same compound?
Answer: 0.934

Question: What about the normalized growth (S. cerevisiae deletion strains, locus YLR268W, strain sec22, hits give low values) of the same compound?
Answer: 0.971

Question: And the normalized growth (S. cerevisiae deletion strains, locus YLR320W, strain mms22, hits give low values)?
Answer: 1

Question: And the normalized growth (S. cerevisiae deletion strains, locus YLR330W, strain CHS5, hits give low values)?
Answer: 0.991

Question: And the normalized growth (S. cerevisiae deletion strains, locus YLR342W, strain FKS1 (second series), hits give low values)?
Answer: 1.03

Question: What about the normalized growth (S. cerevisiae deletion strains, locus YLR342W, strain FKS1, hits give low values) of the same compound?
Answer: 0.997

Question: What about the normalized growth (S. cerevisiae deletion strains, locus YLR357W, strain rsc2, hits give low values) of the same compound?
Answer: 0.966

Question: And the normalized growth (S. cerevisiae deletion strains, locus YLR370C, strain arc18, hits give low values)?
Answer: 1

Question: What about the normalized growth (S. cerevisiae deletion strains, locus YLR371W, strain rom2, hits give low values) of the same compound?
Answer: 0.997

Question: What about the normalized growth (S. cerevisiae deletion strains, locus YLR384C, strain iki3, hits give low values) of the same compound?
Answer: 0.988

Question: And the normalized growth (S. cerevisiae deletion strains, locus YLR418C, strain cdc73, hits give low values)?
Answer: 0.986

Question: And the normalized growth (S. cerevisiae deletion strains, locus YML016C, strain PPZ1, hits give low values)?
Answer: 0.992

Question: And the normalized growth (S. cerevisiae deletion strains, locus YML032C, strain rad52, hits give low values)?
Answer: 1

Question: What about the normalized growth (S. cerevisiae deletion strains, locus YML120C, strain ndi1, hits give low values) of the same compound?
Answer: 0.998

Question: What about the normalized growth (S. cerevisiae deletion strains, locus YML124C, strain tub3, hits give low values) of the same compound?
Answer: 0.997

Question: And the normalized growth (S. cerevisiae deletion strains, locus YMR058W, strain fet3, hits give low values)?
Answer: 1.01

Question: And the normalized growth (S. cerevisiae deletion strains, locus YMR078C, strain ctf18, hits give low values)?
Answer: 0.984

Question: What about the normalized growth (S. cerevisiae deletion strains, locus YMR125W, strain sto1, hits give low values) of the same compound?
Answer: 0.987

Question: And the normalized growth (S. cerevisiae deletion strains, locus YMR129W, hits give low values)?
Answer: 0.995

Question: What about the normalized growth (S. cerevisiae deletion strains, locus YMR205C, strain PFK2, hits give low values) of the same compound?
Answer: 0.981

Question: And the normalized growth (S. cerevisiae deletion strains, locus YMR223W, strain ubp8, hits give low values)?
Answer: 1

Question: And the normalized growth (S. cerevisiae deletion strains, locus YMR231W, strain pep5, hits give low values)?
Answer: 1

Question: What about the normalized growth (S. cerevisiae deletion strains, locus YMR263W, strain SAP30, hits give low values) of the same compound?
Answer: 0.976

Question: What about the normalized growth (S. cerevisiae deletion strains, locus YMR307W, strain GAS1, hits give low values) of the same compound?
Answer: 0.921

Question: And the normalized growth (S. cerevisiae deletion strains, locus YNL067W, strain RPL9B, hits give low values)?
Answer: 0.993

Question: What about the normalized growth (S. cerevisiae deletion strains, locus YNL071W, strain lat1, hits give low values) of the same compound?
Answer: 0.987

Question: What about the normalized growth (S. cerevisiae deletion strains, locus YNL128W, strain TEP1, hits give low values) of the same compound?
Answer: 0.981

Question: What about the normalized growth (S. cerevisiae deletion strains, locus YNL153C, strain GIM3, hits give low values) of the same compound?
Answer: 0.979

Question: What about the normalized growth (S. cerevisiae deletion strains, locus YNL183C, strain NPR1, hits give low values) of the same compound?
Answer: 0.919

Question: And the normalized growth (S. cerevisiae deletion strains, locus YNL209W, strain ssb2, hits give low values)?
Answer: 1.02

Question: And the normalized growth (S. cerevisiae deletion strains, locus YNL233W, strain BNI4, hits give low values)?
Answer: 0.986

Question: What about the normalized growth (S. cerevisiae deletion strains, locus YNL248C, strain rpa49, hits give low values) of the same compound?
Answer: 0.994

Question: What about the normalized growth (S. cerevisiae deletion strains, locus YNL250W, strain rad50, hits give low values) of the same compound?
Answer: 0.987

Question: And the normalized growth (S. cerevisiae deletion strains, locus YNL271C, strain bni1, hits give low values)?
Answer: 0.992

Question: And the normalized growth (S. cerevisiae deletion strains, locus YNL298W, strain CLA4, hits give low values)?
Answer: 0.988

Question: And the normalized growth (S. cerevisiae deletion strains, locus YNL307C, strain MCK1, hits give low values)?
Answer: 0.991

Question: What about the normalized growth (S. cerevisiae deletion strains, locus YNL322C, strain KRE1 (second series), hits give low values) of the same compound?
Answer: 0.985

Question: What about the normalized growth (S. cerevisiae deletion strains, locus YNL322C, strain KRE1, hits give low values) of the same compound?
Answer: 0.99

Question: And the normalized growth (S. cerevisiae deletion strains, locus YNR049C, strain mso1, hits give low values)?
Answer: 1

Question: What about the normalized growth (S. cerevisiae deletion strains, locus YNR052C, strain pop2, hits give low values) of the same compound?
Answer: 0.991

Question: And the normalized growth (S. cerevisiae deletion strains, locus YOL006C, strain TOP1, hits give low values)?
Answer: 0.97

Question: And the normalized growth (S. cerevisiae deletion strains, locus YOL012C, strain htz1)?
Answer: 1.53

Question: What about the normalized growth (S. cerevisiae deletion strains, locus YOL147C, strain pex11, hits give low values) of the same compound?
Answer: 0.987

Question: And the normalized growth (S. cerevisiae deletion strains, locus YOR001W, strain rrp6, hits give low values)?
Answer: 0.991

Question: And the normalized growth (S. cerevisiae deletion strains, locus YOR061W, strain CKA2, hits give low values)?
Answer: 0.959

Question: What about the normalized growth (S. cerevisiae deletion strains, locus YOR069W, strain VPS5, hits give low values) of the same compound?
Answer: 0.997

Question: And the normalized growth (S. cerevisiae deletion strains, locus YOR070C, strain gyp1, hits give low values)?
Answer: 0.984

Question: And the normalized growth (S. cerevisiae deletion strains, locus YOR080W, strain dia2, hits give low values)?
Answer: 1

Question: And the normalized growth (S. cerevisiae deletion strains, locus YOR083W, strain WHI5, hits give low values)?
Answer: 1.01

Question: What about the normalized growth (S. cerevisiae deletion strains, locus YOR106W, strain vam3, hits give low values) of the same compound?
Answer: 0.994

Question: What about the normalized growth (S. cerevisiae deletion strains, locus YOR136W, strain idh2, hits give low values) of the same compound?
Answer: 0.997

Question: What about the normalized growth (S. cerevisiae deletion strains, locus YOR144C, strain elg1, hits give low values) of the same compound?
Answer: 0.986

Question: What about the normalized growth (S. cerevisiae deletion strains, locus YOR184W, strain ser1, hits give low values) of the same compound?
Answer: 1.01

Question: And the normalized growth (S. cerevisiae deletion strains, locus YOR231W, strain MKK1, hits give low values)?
Answer: 0.959

Question: What about the normalized growth (S. cerevisiae deletion strains, locus YOR265W, strain rbl2, hits give low values) of the same compound?
Answer: 0.995

Question: What about the normalized growth (S. cerevisiae deletion strains, locus YOR270C, strain vph1, hits give low values) of the same compound?
Answer: 0.979

Question: What about the normalized growth (S. cerevisiae deletion strains, locus YOR290C, strain snf2, hits give low values) of the same compound?
Answer: 1.02

Question: And the normalized growth (S. cerevisiae deletion strains, locus YOR316C, strain cot1, hits give low values)?
Answer: 0.98

Question: And the normalized growth (S. cerevisiae deletion strains, locus YPL051W, strain arl3, hits give low values)?
Answer: 1.01

Question: And the normalized growth (S. cerevisiae deletion strains, locus YPL055C, strain LGE1, hits give low values)?
Answer: 0.965

Question: What about the normalized growth (S. cerevisiae deletion strains, locus YPL078C, strain atp4, hits give low values) of the same compound?
Answer: 0.999

Question: And the normalized growth (S. cerevisiae deletion strains, locus YPL106C, strain sse1, hits give low values)?
Answer: 0.976

Question: What about the normalized growth (S. cerevisiae deletion strains, locus YPL240C, strain hsp82, hits give low values) of the same compound?
Answer: 0.989

Question: What about the normalized growth (S. cerevisiae deletion strains, locus YPL241C, strain CIN2, hits give low values) of the same compound?
Answer: 1.07 [resistant] (active)

Question: What about the normalized growth (S. cerevisiae deletion strains, locus YPL256C, strain CLN2, hits give low values) of the same compound?
Answer: 0.943

Question: And the normalized growth (S. cerevisiae deletion strains, locus YPR119W, strain clb2, hits give low values)?
Answer: 0.994

Question: And the normalized growth (S. cerevisiae deletion strains, locus YPR141C, strain kar3, hits give low values)?
Answer: 0.97

Question: What about the normalized growth (S. cerevisiae deletion strains, locus YPR163C, strain tif3, hits give low values) of the same compound?
Answer: 0.991

Question: What about the normalized growth (S. cerevisiae deletion strains, locus YPR167C, strain met16, hits give low values) of the same compound?
Answer: 0.98

Question: And the normalized growth (S. cerevisiae deletion strains, strain wtn01, hits give low values)?
Answer: 0.997

Question: And the normalized growth (S. cerevisiae strains, strain wild type, hits give low values)?
Answer: 0.996
